Screening results from PubChem BioAssay.
CF NFkB block – inhibitors of PAF-induced NF-kB signaling, primary screen, cell-based, GFP fluorescence, uHTS; actives 0.86% (n = 360,000); AID 588850, 2011; inhibition, % at 5 µM; KKLEB NF-kB-GFP reporter, GFP fluorescence overnight;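 active = at least 50% inhibition at 5 µM, scaled per plate between neutral and stimulator controls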;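 also: PAF is a Pseudomonas aeruginosa culture filtrate used as stimulus; plate controls were PAF-stimulated DMSO wells for no effect and unstimulated DMSO wells for full effect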
ABHD5-PLIN5 inh – ABHD5-PLIN5 interaction inhibitors, primary screen, cell lysate, split luciferase complementation, luminescence; Perilipin-5 (Homo sapiens) + 1-acylglycerol-3-phosphate O-acyltransferase ABHD5 (Homo …; Split G. princeps luciferase complementation, 4 h; inhibition, % at 4 µM; actives 0.78% (n = 360,000); AID 602281, 2012;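 active = inhibition above the mean inhibition across every tested compound plus 3 SD, cut at about 22% in these data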;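 also: 0% = DMSO only wells and the 100% control is not disclosed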
Target sequence (Q00G26 whole entry, looked up): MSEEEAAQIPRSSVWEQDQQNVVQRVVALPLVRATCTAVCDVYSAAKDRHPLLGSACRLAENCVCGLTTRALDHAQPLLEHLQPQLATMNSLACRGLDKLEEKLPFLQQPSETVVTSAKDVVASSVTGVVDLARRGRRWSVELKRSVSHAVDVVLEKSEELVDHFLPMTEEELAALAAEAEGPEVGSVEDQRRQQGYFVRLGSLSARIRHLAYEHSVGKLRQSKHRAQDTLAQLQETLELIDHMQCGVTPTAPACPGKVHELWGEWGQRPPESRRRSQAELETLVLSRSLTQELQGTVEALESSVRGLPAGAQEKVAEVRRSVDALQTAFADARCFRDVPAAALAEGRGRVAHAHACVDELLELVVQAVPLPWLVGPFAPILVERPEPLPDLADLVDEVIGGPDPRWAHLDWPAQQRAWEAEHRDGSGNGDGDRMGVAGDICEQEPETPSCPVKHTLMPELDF
Target sequence (Q8WTS1 whole entry, looked up): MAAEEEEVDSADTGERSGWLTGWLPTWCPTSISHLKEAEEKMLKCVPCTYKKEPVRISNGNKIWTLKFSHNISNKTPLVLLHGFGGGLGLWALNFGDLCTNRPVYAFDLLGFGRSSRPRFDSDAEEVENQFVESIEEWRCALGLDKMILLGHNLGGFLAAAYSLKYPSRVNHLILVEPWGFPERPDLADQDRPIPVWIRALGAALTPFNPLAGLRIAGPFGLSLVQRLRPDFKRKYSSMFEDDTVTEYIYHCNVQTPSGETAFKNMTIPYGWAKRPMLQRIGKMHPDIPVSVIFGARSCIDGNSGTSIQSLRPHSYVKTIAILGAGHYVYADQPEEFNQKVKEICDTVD
HIF-2a inh – HIF-2a reporter inhibitors, primary screen, luminescence, 786-0 RCC cells; 786-0 RCC cells HIF-2a reporter, luciferase luminescence, overnight; inhibition, % at 18.8 µM; actives 0.72% (n = 360,000); AID 624352, 2012;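 active = inhibition of the luminescence signal of 40% or more relative to plate controls, in a single-dose primary screen at 18.75 µM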
KKLEB cytotox – cytotoxicity in KKLEB CF airway cells, primary screen, cytotoxicity control for CF NF-kB inhibitor project, cell-based, uHTS, fluorescence assay plates; activity change (cytotoxicity), % at 5 µM; actives 0.36% (n = 360,000); KKLEB CF airway cells viability, ATPlite luminescence, overnight; hits give low values; cells stimulated with P. aeruginosa culture filtrate;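 active = corrected activity change at or below -50% at 5 µM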
TRPM1 prom inh – inhibitors of MITF-dependent TRPM1 promoter reporter, primary screen, cell-based, SK-MEL-5, single point, luciferase | inhibition, % at 12.5 µM | SK-MEL-5 TRPM1 promoter luciferase, 24 h | actives 0.83% (n = 330,000);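 active = mean inhibition across replicates of 60% or more, whatever share of single replicates reaches that level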
Peg3 promoter – Peg3 promoter-driven luciferase inhibitors, primary screen, cell-based, HeLa, luciferase luminescence; HeLa PEG-Prom luciferase reporter, overnight; actives 1.7% (n = 360,000); inhibition, % at 20 µM;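 active = inhibition of at least 50% at 20 µM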
An asterisk follows results filed as active; ? = inconclusive; nt = not tested or not shown. Compounds with a hit are over-represented: about 3.1% of the library has one in this group of screens.

SMILES	CF NFkB block	ABHD5-PLIN5 inh	HIF-2a inh	KKLEB cytotox	TRPM1 prom inh	Peg3 promoter
CN(Cc1cnccn1)Cc1ccccc1OCC(O)CN1CCc2ccccc2C1 (centres undefined)	3	-2	20	-8	3	1
Cn1c2ccccc2c(=O)c2c(=O)n(C3CCCCC3)c(-c3ccco3)nc21	-20	6	-2	1	70*	0
N/C(=N\OC(=O)c1ccc2ccccc2c1)c1ccccc1Cl	37	-5	-300	-9	-76	81*
Cc1nc2ccccn2c1C(=O)N=Nc1c(O)n(CCC(C)C)c2ccccc12	13	-4	-2	-20	57	107*
COc1cc(-c2cnc3c(NC=O)cc(-c4cccc(NC(C)=O)c4)cn23)cc(OC)c1OC	84*	9	26	-67*	nt	64*
O=C(CCc1ccccc1)Nc1ccnn1C1CCN(Cc2ncc[nH]2)CC1	8	6	7	2	1	21
c1ccc(COc2ncnc3c2ncn3CCCNC2CCN(Cc3ccccc3)CC2)cc1	33	6	-30	-27	nt	61*
CC1(Cc2cccc(F)c2)C(=O)Nc2ccc(S(=O)(=O)NC3CCCCC3)cc21 (centres undefined)	7	-1	21	-8	nt	33
Cc1ccc(C(=O)O/N=C(\N)c2ccccn2)c(Cl)c1	-13	3	73*	-72*	nt	103*
Cc1ccccc1/[N+]([O-])=C/c1cccs1	5	0	18	1	3	6
Clc1ccc(N=NN2CCOCC2)cc1	-4	2	-42	-6	-72	-51
COc1ccccc1/C=C1\SC(=S)N(CCC(=O)NC2=NCCS2)C1=O	-13	-4	72*	12	-1	9
Cc1nc(C)c(C(=O)OCC(=O)Nc2cccc(C)c2C)s1	14	10	5	3	-3	6
CCc1nc2c(OCC3CCCCC3)cccn2c1N(C)C(=O)c1ccccc1F	25	-5	23	-11	nt	21
Cc1ccc(-c2cc3onc(-c4ccccc4)c3c(=O)n2C)cc1	-2	-4	18	-32	97*	-5
CC(C)c1ccc(S(=O)(=O)/N=C2/C=C(Sc3ncn[nH]3)C(=O)c3ccccc32)cc1	84*	15	49*	-49	60	64*
COc1ccc(CCNC(=O)c2ccccc2NC(=O)CN2CCN(c3ccccc3O)CC2)cc1	-7	4	14	1	2	52*
C#CCOCCOCCOCCNc1nc(N2CCN(C(=O)CCCCCCCCCCNC(=O)Cn3cc(CCCCCN)nn3)CC2)nc(N2CCN(C(=O)CCCCCCCCCCNC(=O)[C@@H](CCSC)n3cc(CCO)nn3)CC2)n1	-10	57*	-11	5	35	77*
Cc1ccc(OCc2cc(C(=O)N3CCCC(O)C3)no2)cn1 (centres undefined)	5	1	-38	0	-23	-43
CC(=O)OCC(=O)C1(O)CCC2C3CCC4=CC(=O)CCC4(C)C3(F)C(O)CC21C (centres undefined)	75*	0	23	36	-19	5
Cc1ccc(C)c(Cn2c3ccccc3c3cnn(CC(=O)NCCCN4CCCCC4)c(=O)c32)c1	5	16	19	0	?	86*
NS(=O)(=O)c1ccc(Nc2ccc([N+](=O)[O-])c3nonc23)cc1	10	9	14	-17	5	4
COc1cccc(/C=N/NC(=O)c2cc3c(OC)ccc(OC)c3[nH]2)c1O	8	-18	-16	-8	21	52*
COc1cc(-c2cc(NC=O)c3ncc(-c4cccc(C(F)(F)F)c4)n3c2)cc(OC)c1OC	-9	-1	-17	-4	nt	52*
Cc1ccccc1NC(=O)CN1C(=O)NC2(CCc3ccccc32)C1=O (centres undefined)	20	-3	4	-6	-10	3
SMILES	CF NFkB block	ABHD5-PLIN5 inh	HIF-2a inh	KKLEB cytotox	TRPM1 prom inh	Peg3 promoter
CC(C)(O)C#Cc1ccc(N2C(c3ccsc3)=Cc3ccc(F)cc3C2c2c[nH]c3ccc(C#N)cc23)cc1 (centres undefined)	nt	-1	-31	nt	nt	nt
O=C(O)CCCCCN1C(=O)/C(=C\c2cn(-c3ccccc3)nc2-c2cccs2)SC1=S	59*	-3	5	-31	6	15
CCN(CC)C(=O)C1CCCN(c2ncnc3c2cnn3-c2ccc(Cl)cc2)C1 (centres undefined)	-1	5	50*	-6	60	56*
CC(=O)c1cccc(NC(=O)COC(=O)Cn2cnc3ccccc32)c1	19	4	11	-86*	-5	-4
Cc1cc(/C=C2\Sc3ccccc3N2C)cc(C)[n+]1CC1CCCO1 (centres undefined)	-4	-3	-2	-29	74*	70*
CCn1c(SCC(=O)Nc2ccc3c(c2)c2ccccc2n3CC)nnc1-c1ccco1	-8	46*	9	18	-9	4
CC[C@H](C)C(N)c1cn(C(CCCN=C(N)N)C(=O)N2CCNCC2)nn1 (some centres undefined)	14	-3	9	2	5	5
COc1cccc2c1C(=O)c1c(O)c3c(c(O)c1C2=O)C[C@@](O)(C(=O)CO)C[C@@H]3OC1CC(N)C(O)C(C)O1 (some centres undefined)	10	5	-2	-28	60	96*
c1ccc(-c2sc3ccccc3c2-c2ccc(OCCN3CCCCC3)cc2)cc1	-8	1	12	-11	-9	-1
CCOc1ccc(NC(=O)CCC(=O)NNC(=O)Nc2cccc(Cl)c2)cc1	-12	3	2	-5	9	-1
CCCCCc1cc(=O)oc2c(C(CCN3CCN(c4ccccc4)CC3)c3ccc(N(C)C)cc3)c(OC)cc(OC)c12 (centres undefined)	27	-6	7	-3	3	2
O=[N+]([O-])c1ccc(O)c(/C=N\N=C2c3ccccc3-c3ccccc32)c1	48	-1	-34	-51*	22	22
CCNC(=O)NC(=O)COC(=O)CCCc1nc2ccccc2s1	-3	-2	5	-6	-6	10
COc1ccc(-n2c(-c3cc(-c4ccccc4)sc3N)n[nH]c2=S)cc1	-38	-6	-6	20	-15	87*
CCN(CC)C(=O)C1CCCN(c2ncnc3c2cnn3-c2cccc(C)c2)C1 (centres undefined)	4	-3	-13	-1	17	-6
Cn1c(N)c(C(=O)CSc2nc3ccccc3c(=O)n2Cc2ccccc2)c(=O)n(C)c1=O	88*	1	4	-72*	18	33
COc1ccc(/C=C/C(=O)NC(=S)NNC(=O)c2cnccn2)cc1	40	5	1	-12	47	52*
COc1cc(NC(=S)Nc2ccc(N(C)C(C)=O)cc2)cc(OC)c1	0	-10	2	1	16	-9
CCOc1cccc(C(=O)Nc2ccc(NC(=O)c3cc4ccccc4o3)c(OC)c2)c1	33	6	10	1	27	29
